# Laboratory results from PubChem BioAssay (NCI).
# Compounds without any hit were thinned out: in the full panel of roughly 83,000, 20% have a hit.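 A percent growth of 40 corresponds to 60% growth inhibition; 0 means no net growth; -100 means all cells died. Active threshold: below 10.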 Values without a mark were called inactive. Active and inactive are the calls of the source.
# System: HL-60(TB) leukemia
# Assay: NCI-60 one-dose screen, 48 h (100 = growth as untreated, 0 = no growth, -100 = all killed)
# Details: 10 µM unless noted
row,Compound,growth
1,CC[N+](CC)=c1ccc2nc3c(cc(NCc4ccccc4)c4ccccc43)oc-2c1,-41.2% (active)
2,O=C1c2ccccc2C(=O)N1CCCCNc1ccccc1,5.16% (active)
3,COc1ccc(-c2cc(-c3ccc(OC)cc3)nc(NCCCNc3ccnc4cc(Cl)ccc34)n2)cc1,-37.7% (active)
4,CC1CCC(C)N(C)C1 (stereo not given),96.2%
5,COC1NC(Cl)=C(C#N)C(C#N)(C#N)C1(C)C (stereo not given),92.9%
